Test results published in the supplement of paper PMC12494721.
Where a name gives a salt, the structure may show the parent alone.

The compounds below were run on Escherichia coli IAI1 (assay: growth (OD595) fold change vs plate DMSO controls (fold change (ratio)); higher = more growth). Conditions: incubation time: 27 h, anaerobic, 37 °C.
How it was run: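 After 27 h at 37 °C under anaerobic conditions, 96-well cultures in mGAM were shaken and read at 595 nm. The readings were blank-subtracted, corrected for compound background using 20 µM compound solutions in water, and converted to OD with a calibration factor of 5. Growth is defined as the fold change over the median of DMSO controls on each plate. Fold changes above 1.5 were set to NA, and each value is the mean of 2 biological replicates.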

| SMILES | growth |
| --- | --- |
| COc1ccc(CC(C)NCC(O)c2ccc(O)c(NC=O)c2)cc1 (centres undefined) [Formoterol fumarate] (20 µM) | 1.21 |
| CCN(CC)CCc1nc(-c2ccccc2)no1 [Oxolamine citrate salt] (20 µM) | 0.976 |
| O=C(O)c1cc(-c2ccc(F)cc2F)ccc1O [Diflunisal] (20 µM) | 0.978 |
| NC(=O)NC1NC(=O)NC1=O (centres undefined) [Allantoin] (20 µM) | 1.14 |
| CN1CCCN=C1/C=C/c1cccs1 [Pyrantel tartrate] (20 µM) | 1.04 |
| CCN1CCN(c2cc3c(cc2F)c(=O)c(C(=O)O)cn3C2CC2)CC1 [Enrofloxacin] (20 µM) | 0.0344 |
| CCCNC(C)C(=O)Nc1c(C)csc1C(=O)OC (centres undefined) [Articaine hydrochloride] (20 µM) | 1.08 |
| CCN(CC)CC(=O)Nc1c(C)cccc1C [Lidocaine hydrochloride] (20 µM) | 0.973 |
| CCn1cc(C(=O)O)c(=O)c2cc(F)c(N3CCNC(C)C3)c(F)c21 (centres undefined) [Lomefloxacin hydrochloride] (20 µM) | 0.0575 |
| C[C@]12CCC(=O)C=C1CC[C@@H]1[C@@H]2C(=O)C[C@@]2(C)[C@H]1CC[C@]2(O)C(=O)CO [Cortisone] (20 µM) | 0.978 |
| CCN(CC)CCNC(=O)c1cc(Cl)c(N)cc1OC [Metoclopramide monohydrochloride] (20 µM) | 1.01 |
| C[C@@H](CN1CC(=O)NC(=O)C1)N1CC(=O)NC(=O)C1 [Dexrazoxane hydrochloride] (20 µM) | 1.01 |
| CCOc1ccc(NC(C)=O)cc1 [Phenacetin] (20 µM) | 1.02 |
| CC(C)C(=O)Nc1ccc([N+](=O)[O-])c(C(F)(F)F)c1 [Flutamide] (20 µM) | 1 |
| Cc1ccc2c([nH]c(=O)c3c(=O)cc(C(=O)OCCC(C)C)oc32)c1C [Repirinast] (20 µM) | 1.03 |
| CCCCc1oc2ccccc2c1C(=O)c1cc(I)c(OCCN(CC)CC)c(I)c1 [Amiodarone hydrochloride] (20 µM) | 1.02 |
| NCc1ccc(S(N)(=O)=O)cc1 [Mafenide hydrochloride] (20 µM) | 1 |

| SMILES | growth |
| --- | --- |
| CC[C@@H](CO)NCCN[C@@H](CC)CO [Ethambutol dihydrochloride] (20 µM) | 1.02 |
| Nc1c2ccccc2nc2ccccc12 [Aminacrine] (20 µM) | 1.11 |
| CC(C(=O)O)c1cccc(C(=O)c2ccccc2)c1 (centres undefined) [Ketoprofen] (20 µM) | 1.04 |
| CCOC(=O)[C@H](CCc1ccccc1)N[C@H]1CS[C@H](c2cccs2)CN(CC(=O)O)C1=O [Temocapril hydrochloride] (20 µM) | 1.05 |
| CC(COc1ccccc1)N(CCCl)Cc1ccccc1 (centres undefined) [Phenoxybenzamine hydrochloride] (20 µM) | 1.03 |
| CC1(C)OC(=O)NC1=O [Dimethadione] (20 µM) | 0.98 |
| c1cnc(N2CCN(Cc3ccc4c(c3)OCO4)CC2)nc1 [Piribedil] (20 µM) | 1 |
| O=c1[nH]c(=O)n(C2CCCO2)cc1F (centres undefined) [Tegafur] (20 µM) | 0.975 |
| Nc1ccc(S(=O)(=O)Nc2ncccn2)cc1 [Sulfadiazine] (20 µM) | 0.939 |
| Cc1onc(-c2c(Cl)cccc2Cl)c1C(=O)N[C@@H]1C(=O)N2[C@@H]1SC(C)(C)[C@@H]2C(=O)O [Dicloxacillin sodium salt hydrate] (20 µM) | 0.996 |
| CN(C)CCC=C1c2ccccc2C=Cc2ccccc21 [Cyclobenzaprine hydrochloride] (20 µM) | 1.01 |
| C#C[C@]1(O)CC[C@H]2[C@@H]3CCc4cc(O)ccc4[C@H]3CC[C@@]21C [Ethinylestradiol] (20 µM) | 1.04 |
| CN1CC(O)c2cc(N=NC(N)=O)c(O)cc21 (centres undefined) [Carbazochrome] (20 µM) | 1.01 |
| C[C@@H](O[C@H]1OCCN(Cc2n[nH]c(=O)[nH]2)[C@H]1c1ccc(F)cc1)c1cc(C(F)(F)F)cc(C(F)(F)F)c1 [Aprepitant] (20 µM) | 0.988 |
| CCOC(=O)c1c(N)sc2c1CCN(Cc1ccccc1)C2 [Tinoridine hydrochloride] (20 µM) | 0.977 |
| C/C(=C1\CCOC(=O)S1)N(C=O)Cc1cnc(C)nc1N [Cycotiamine] (20 µM) | 0.988 |
| CCN1CCN(C(=O)N[C@@H](C(=O)N[C@@H]2C(=O)N3[C@@H]2SC(C)(C)[C@@H]3C(=O)O)c2ccccc2)C(=O)C1=O [Piperacillin sodium salt] (20 µM) | 0.563 |
